Bioassay records: PubChem, The Scripps Research Institute Molecular Screening Center
Compounds with a hit are over-represented: about 3.4% of the library has one in this group of screens.
TEAD-YAP block: TEAD-YAP interaction inhibition | HEK-TIYL cells, TEAD-Gal4/YAP UAS-luciferase luminescence | inhibition, % at 9.12 µM | 1.4% of 640,000 active; in the data active = inhibition above about 32%
MITF primary: blocks human microphthalmia-associated transcription factor; O75030; AlphaScreen MITF homodimerization, bead proximity signal; inhibition, % at 2.6 µM; 0.91% of 650,000 active; AID 1259374; in the data active = inhibition above about 50%
Target sequence (O75030 whole entry, looked up): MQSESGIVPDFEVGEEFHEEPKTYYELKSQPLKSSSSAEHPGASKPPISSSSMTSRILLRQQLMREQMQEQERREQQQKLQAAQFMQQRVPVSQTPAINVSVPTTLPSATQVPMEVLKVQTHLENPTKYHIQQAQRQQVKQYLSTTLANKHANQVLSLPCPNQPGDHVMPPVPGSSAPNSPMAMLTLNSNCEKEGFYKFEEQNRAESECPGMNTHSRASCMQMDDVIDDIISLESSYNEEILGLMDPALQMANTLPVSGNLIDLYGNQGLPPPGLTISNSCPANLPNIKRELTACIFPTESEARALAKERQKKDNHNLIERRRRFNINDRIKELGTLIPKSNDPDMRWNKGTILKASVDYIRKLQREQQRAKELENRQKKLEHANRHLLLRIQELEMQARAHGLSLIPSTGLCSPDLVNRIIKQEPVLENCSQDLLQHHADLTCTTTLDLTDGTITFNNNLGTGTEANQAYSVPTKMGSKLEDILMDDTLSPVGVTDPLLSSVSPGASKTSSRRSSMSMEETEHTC
GPR151 ag: human GPR151 activation; PathHunter beta-arrestin GPR151 cells, luminescence; activation, % at 11.2 µM; 1% of 650,000 active; AID 1508602; in the data active = activation above about 4.9%
FBW7 act: activators of human E3 ligase FBW7 | normalized activity (activation), % at 26.1 µM | Q969H0 | AlphaScreen FBW7–phospho-cyclin E peptide binding, activator screen | 0.13% of 650,000 active | AID 1259310; in the data active = normalized activity above about 1.9%;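 note: purified mutant Fbw7 with reduced substrate affinity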
Large screens that a line does not name were inactive.

Nc1ccnc(NCc2ccccc2)c1	TEAD-YAP block 32.2
CC(C)NC(=O)C(=O)N/N=C/c1ccc(OCc2ccc(Cl)cc2)cc1	none
Cc1cccc(-c2cc(C(=O)N3CCN(c4ccc([N+](=O)[O-])cc4)CC3)c3ccccc3n2)c1	none
CCn1c(SCC(=O)Nc2cc(C)ccc2C)nnc1C(C)C	none
O=C(CC(NCc1ccccc1)C(=O)O)Nc1cccc(Cl)c1Cl (configuration not stated)	none
CCCc1ccc(C2=NNC(=NC)SC2)cc1	TEAD-YAP block 97
COc1cccc(-c2cc3ccc(OC(C)=O)cc3oc2=O)c1	TEAD-YAP block 58
CC(=O)Nc1nc2ccc(S(=O)(=O)N3CCCCC3)cc2s1	none
O=[N+]([O-])c1ccc(Sc2nnnn2-c2ccccc2)c([N+](=O)[O-])c1	none
CCOc1cc(N2CCOCC2)c(OCC)cc1NS(=O)(=O)c1ccc(F)c(F)c1	TEAD-YAP block 34.5
COC(=O)c1c(C)oc2ccc(N(C(=O)c3ccc([N+](=O)[O-])cc3)S(=O)(=O)c3ccc(C)cc3)cc12	TEAD-YAP block 58
CCOC(=O)C1CCN(C(=O)c2ccc(N3CC4CC(C3)c3cccc(=O)n3C4)c(NC(=O)c3ccc(F)cc3)c2)CC1 (configuration not stated)	none
CC1CCCC(C)N1C(=O)COC(=O)COc1cccc(Br)c1 (configuration not stated)	none
COc1ccc(N2CCn3c(SCc4cccc(C)c4)nnc32)cc1	FBW7 act 1.9
COc1ccc(C(=O)Nc2ccc(OCc3ccccc3)cc2)c(OC)c1	TEAD-YAP block 90
CC(=O)C(C)OC(=O)c1c(C)nn(-c2ccccc2)c1Cl (configuration not stated)	none
CCOc1ccc(S(=O)(=O)N2CC(=O)Nc3ccccc32)cc1	TEAD-YAP block 42
Cc1cc(NC(=O)c2sc3ccccc3c2Cl)no1	none
COC(=O)C1=C(C)NC(=O)NC1c1cc(Br)c(OC)c(OC)c1 (configuration not stated)	none
CC1CCN(S(=O)(=O)c2ccc(F)c(C(=O)Nc3ccc(F)cc3)c2)CC1	none
Cc1ccccc1NC(=O)COc1ccc(Br)cc1C=O	TEAD-YAP block 45
CC1(C)CC(N2CCOCC2)=CC(=[N+]2CCOCC2)C1	none
COc1ccc(O)c(/C=N/N(C)CCN(C)/N=C/c2cc(OC)ccc2O)c1	none
COC(=O)C[C@](O)(CCCC(C)(C)O)C(=O)O[C@@H]1C(OC)=C[C@]23CCCN2CCc2cc4c(cc2[C@H]13)OCO4	TEAD-YAP block 99.5
CCOC(=O)c1c(NC(=O)CSc2nnc(CNC(=O)c3cccc(F)c3)n2-c2ccc(F)cc2)sc2c1CCCC2	none
COc1ccc(/C=N/Nc2cc(-n3cc(C)cn3)ncn2)c(OC)c1	none
O=c1[nH]c(-c2ccccc2O)nc2sc3c(c12)CCCC3	none
CC(=O)C1=C(c2ccc([N+](=O)[O-])cc2)N(C(C)=O)n2cnnc2S1	TEAD-YAP block 32
CCC1C(=O)NCCN1Cc1ccc2c(c1)CN(Cc1c(C)nc3sccn13)CCO2 (configuration not stated)	TEAD-YAP block 35
O=C(Nc1cnc2ccccc2c1)c1ccccc1Cl	TEAD-YAP block 78
CC(C)CC(=O)Nc1ccc(Cl)c([N+](=O)[O-])c1	none
COC(=O)N/N=C\c1ccc(OC(=O)c2ccco2)cc1	none
CC[C@@]1(O)C(=O)OCc2c1cc1n(c2=O)Cc2cc3cc(O)ccc3nc2-1	TEAD-YAP block 84.0
Cc1c(C(=O)Nc2nc3c(s2)CC(C)CC3)cccc1[N+](=O)[O-] (configuration not stated)	none
Nc1nc(-c2cccs2)cn1/N=C/c1ccccc1	none
Cc1ccc(-n2c(-c3ccc(Cl)cc3)c[n+]3c2CCC3)cc1	TEAD-YAP block 63.9
COc1ccc(CCNc2nc(-c3cccc(N)c3)ncc2C)cc1	TEAD-YAP block 44.4
CN(CCC#N)c1ccc(/C=C(\C#N)c2ccccn2)cc1	TEAD-YAP block 48.7
O=C(Nc1cc(NC(=O)c2ccccc2)c(C(=O)O)cc1C(=O)O)c1ccccc1	none
Cc1sc2ncnc(N3CC4(C)CC3CC(C)(C)C4)c2c1C (configuration not stated)	none
Cc1ccc(NS(=O)(=O)c2ccc(F)cc2)cc1C	none
CCOc1ccc(C(=O)CSCCC(=O)O)cc1	TEAD-YAP block 35
CCOCCn1cnc2sc(C(=O)N3CCN(c4ccc(F)cc4)CC3)c(C)c2c1=O	none
